# High-throughput results deposited in PubChem by National Center for Advancing Translational Sciences (NCATS).
# Rows were chosen to be rich in hits. Some 7.4% of all compounds tested hit in one or more screens of this group.
# FLuc modulator: firefly luciferase modulation, counter-screen for miR-21 project; purified FLuc, Km substrates, luminescence inhibition; 360,000 tested, 6.9% active; Potency, µM (highest dose often 57.5 µM), inactives show at the top dose activity change, negative = inhibition, usual class: inhibitors;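 further: plate controls were vehicle for no effect and reference inhibitor for full effect; nearly all actives have a fitted effect of over 55% in size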
# Target sequence (P08659 whole entry, looked up): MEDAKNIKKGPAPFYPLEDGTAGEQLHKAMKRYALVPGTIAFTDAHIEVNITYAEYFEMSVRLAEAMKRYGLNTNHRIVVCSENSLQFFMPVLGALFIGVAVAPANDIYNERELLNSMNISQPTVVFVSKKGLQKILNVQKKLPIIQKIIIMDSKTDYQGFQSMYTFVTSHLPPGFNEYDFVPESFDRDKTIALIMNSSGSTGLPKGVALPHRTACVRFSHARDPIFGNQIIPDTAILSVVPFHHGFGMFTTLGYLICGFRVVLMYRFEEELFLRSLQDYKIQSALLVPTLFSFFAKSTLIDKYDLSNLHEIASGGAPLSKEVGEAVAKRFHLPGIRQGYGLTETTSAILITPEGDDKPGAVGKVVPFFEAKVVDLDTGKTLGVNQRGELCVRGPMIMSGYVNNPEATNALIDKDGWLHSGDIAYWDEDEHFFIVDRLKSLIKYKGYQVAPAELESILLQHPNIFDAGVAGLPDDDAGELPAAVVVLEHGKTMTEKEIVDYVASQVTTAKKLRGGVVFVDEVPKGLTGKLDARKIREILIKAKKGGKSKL
#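 Biochemical qHTS of compounds, final roughly 60 µM downward over six points, against 10 nM purified firefly luciferase using Km concentrations of substrates (10 uM D-luciferin, 10 uM ATP) in Tris acetate pH 7.5 buffer; luminescence output.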
# NPC1 prom act: activates the NPC1 promoter; Huh7 NPC1 promoter luciferase reporter, 24 h; Potency, µM (titrated, usually from 9.22 µM), for inactives: at the highest dose activation, actives largely listed as activators; 320,000 tested, 2.4% active; further: % of control where 0% means no effect; nearly all actives have a fitted effect of over 60% in size
#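 Stable NPC1-promoter luciferase Huh7 line; cpd (DMSO) 24 h, 37 °C, 5% CO2; Amplite luciferase reagent 10 min RT; luminescence readout. qHTS format.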
# Rab9 promoter act: Rab9 promoter activation; Potency, µM (doses to about 9.22 µM), without a hit: top-dose activation, negative = inhibition, actives largely listed as activators; Huh7 Rab9 promoter-luciferase reporter, luminescence, 24 h; 320,000 tested, 2.8% active; further: % of control where 0% means no effect; nearly all actives have a fitted effect of over 60% in size
#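 Steps: seed 1500 Huh7 Rab9-luc cells per well, rest 2 h at 37 °C; add compound in DMSO; incubate 24 h; add luciferase reagent, 10 min ambient; read luminescence.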
# SMN2 splice enh: enhancers of SMN2 splice variant expression; Potency, µM (highest dose often 46.1 µM), inactives show at the highest dose activity change, positive = activation, usual class: activators; 210,000 tested, 2.8% active; HEK293 SMN2-luciferase splicing reporter, luminescence, 30-36 h; AID 1458; further: % of control where 0% means no effect; nearly all actives have a fitted effect of over 55% in size
#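 qHTS luciferase splicing reporter: luminescence rises when SMN2 exon 7 is included in transfected HEK293 cells. Compound exposure lasted 30-36 h at 37C, with 4.5 mM final sodium butyrate as control, followed by a ONE-Glo read.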
# ELG1 genotoxic: inducers of genotoxicity in HEK293T ELG1-luciferase cells; HEK293T ELG1-luciferase reporter, luminescence, 16 h; Potency, µM (titrated, usually from 46 µM), for the others: at the highest dose activity change, positive = activation, usual class: activators; 330,000 tested, 1.3% active; further: % of control where 0% means no effect; nearly all actives have a fitted effect of over 60% in size
#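 HEK293T cells expressing luciferase-tagged ELG1 were exposed to compound or DMSO vehicle for 16 hr at 37 °C and 5% CO2. Luciferase activity was then measured with ONE-Glo after 30 min at room temperature.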
# * hit, by the source's call; ? = inconclusive; / = no result shown. The call rests on the fitted dose curve; in most records, active means well fitted curve in the direction sought with a large enough effect; inconclusive means small, poorly fitted or top-dose-only effect, or another doubt; inactive means no such curve, though single readings can be large; an effect the other way counts as inactive or inconclusive. Potency means the concentration at half of the fitted maximal effect.
SMILES,FLuc modulator,NPC1 prom act,Rab9 promoter act,SMN2 splice enh,ELG1 genotoxic
CN(C)c1ccc(-c2ccccc2)nn1,11µM*,1.6µM*,1.6µM*,16µM*,8.2µM*
Cc1c(C(=O)Nc2nc3ccccc3[nH]2)cccc1[N+](=O)[O-],15µM*,19%,?,20µM*,14%
O=C(COc1cccnc1[N+](=O)[O-])NCc1cccs1,-1%,3%,-10%,21%,4%
COc1cccc(NC(=O)CN(C)C(=O)CNC(=O)c2ccc(Oc3ccccc3)cc2)c1,6µM*,27%,?,/,6%
C=CCN=C1NN=C(c2ccc3c(c2)OCCO3)CS1,0.67µM*,1µM*,0.45µM*,-27%,0.58µM*
O=C(O)c1cc(-c2cccs2)nc2ccc(Br)cc12,19µM*,1%,3%,/,-1%
Cc1ccc(OCC(=O)c2cc(C)n(-c3ccccc3)c2C)c([N+](=O)[O-])n1,19µM*,-3%,-6%,-58%,-4%
COc1ccc(C(=O)Nc2nc3ccccc3[nH]2)cc1S(=O)(=O)N1CCCC1,?,3%,-2%,18%,3%
Cc1cccnc1NC(=O)c1cccc(S(=O)(=O)NCc2ccccc2)c1,-2%,0%,-2%,/,1%
Fc1ccc(C2=NNC(=NCc3ccccc3)SC2)cc1F,?,?,?,?,13%
CCCCn1nnc(NC(=S)NC(=O)c2ccc(OCC)c([N+](=O)[O-])c2)n1,-3%,-5%,-2%,/,3%
O=C(CN1CCCCC1)Nc1nc(-c2ccc(Cl)cc2)cs1,17µM*,1%,1%,/,7%
Cc1ccc(C(=O)Nc2ccc(C(=O)N/N=C/c3ccccn3)cc2)cc1,15µM*,27%,?,/,-29%
O=C(/C=C/c1ccco1)NCC(=O)N/N=C/c1ccccc1[N+](=O)[O-],1%,-1%,1%,-10%,18%
O=C(Nc1ccc2nc(SCC(=O)N3CCc4ccccc43)sc2c1)c1ccc(F)cc1,-18%,/,/,/,/
O=C(CCS(=O)(=O)c1ccc(Br)cc1)N1CCN(c2ccccc2)CC1,1%,-1%,-3%,5%,-1%
c1ccc2nc(-c3nccs3)ccc2c1,13µM*,24%,?,17%,?
O=C(Nc1ccccc1)N1CCc2ccccc21,21µM*,1.6µM*,1µM*,14µM*,9.2µM*
COc1ccc(-c2noc(COc3ccc4c(c3)OCO4)n2)cc1,5%,-4%,2%,2%,0%
Cc1noc(NS(=O)(=O)c2ccc(N/C=C\C(=O)c3ccc4c(c3)OCO4)cc2)c1C,9.5µM*,-1%,-1%,-11%,9%
COc1ccc(CCNC(=O)c2ccc3c(c2)N(Cc2ccc(Cl)cc2)CCS3)c(OC)c1,-3%,/,/,2%,/
O=C(CSc1nnc(-c2cccc(Cl)c2)o1)Nc1ccc2c(c1)OCCO2,-5%,3.5µM*,2.8µM*,11µM*,21µM*
COc1cc(CN2CCC(n3nccc3NC(=O)CCCc3ccccc3)CC2)ccc1F,1%,-1%,0%,/,-7%
O=C(c1ccccc1)c1coc2c1C(=O)c1ccccc1C2=O,27µM*,-2%,-3%,-6%,11%
CC(Sc1nncn1C)C(=O)Nc1nnc(-c2ccccc2)s1 (stereo unspecified),15µM*,?,?,14µM*,16µM*
CC(C)(Oc1ccc(CCNC(=O)c2ccc(-c3ccc(Cl)cc3)o2)cc1)C(=O)O,24µM*,-2%,1%,-6%,-6%
COc1ccc(/C=C/C(=O)NC(=S)Nc2ccc(S(N)(=O)=O)cc2)cc1,2%,-1%,-1%,/,0%
Cc1ccc(-n2nc3ccc(NC(=O)c4oc5ccc(C)cc5c4C)cc3n2)cc1,-14%,/,/,14%,/
CCOc1ccc(NC(=O)Nc2ccc3c(c2)nc(C)n3C)cc1,?,2%,13%,/,5%
